Test results published in PubChem BioAssay (EPA / NIEHS).
Calls of active or inactive are those of the source. Rule for the calls: active = hit-call score of the fitted dose curve at least 0.9, where 1 is the maximum; inactive = score below 0.9.

Experiments:
[1] = read-out: Human Leukocyte Antigen - DR isotype (HLADR), HLA-DRA (gene 3122); experiment: BSK_3C_HLADR: BioMAP Diversity Plus: 3C Assay for Human Leukocyte Antigen - DR isotype (HLADR) Biomarker Activity (AID 2283019); details: primary human endothelial cells (HUVEC); actives raise or lower the signal
Summary of the method: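 ELISA readout of surface HLA-DR on human umbilical vein endothelium, taken 24 h after chemical treatment. Gain- and loss-of-signal were both fitted relative to DMSO.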

[2] = read-out: Interleukin-8 (IL8), CXCL8 (gene 3576); experiment: BSK_3C_IL8: BioMAP Diversity Plus: 3C Assay for Interleukin-8 (IL8) Biomarker Activity (AID 2283020); details: primary human endothelial cells (HUVEC); actives raise or lower the signal
Summary of the method: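 Primary human umbilical vein endothelial cells (3C system) were exposed to test chemical for 24 h, then IL-8 was quantified by ELISA. Responses were fitted bidirectionally against DMSO vehicle as baseline.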

[3] = read-out: Monokine induced gamma interferon (MIG), CXCL9 (gene 4283); experiment: BSK_3C_MIG: BioMAP Diversity Plus: 3C Assay for Monokine induced gamma interferon (MIG) Biomarker Activity (AID 2283021); details: primary human endothelial cells (HUVEC); actives raise or lower the signal;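 for AC50: MIG protein level measured by immunoassay in the treated endothelial cultures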
Summary of the method: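 Primary human umbilical vein endothelial cells in the 3C system were exposed to chemical for 24 h, after which MIG was quantified by ELISA. Activity was fitted bidirectionally against DMSO as negative control and baseline.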

[4] = BSK_3C_SRB: Viability Assessment in the BioMAP Diversity Plus: 3C Assay (AID 2283023); details: primary human endothelial cells (HUVEC);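 note: fitted both ways against DMSO so a hit may be signal rise or drop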
Summary of the method: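 Absorbance at 560 nm of sulforhodamine B-stained (0.1%) total protein served as a cytotoxicity readout in human umbilical vein endothelial cells, 24 h after chemical treatment. Signal was fitted bidirectionally relative to DMSO.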

[5] = read-out: Matrix Metallopeptidase 1 (MMP1), MMP1 (gene 4312); experiment: BSK_BE3C_MMP1: BioMAP Diversity Plus: BE3C Assay for Matrix Metallopeptidase 1 (MMP1) Biomarker Activity (AID 2283024); details: primary human bronchial epithelial cells; actives raise or lower the signal
Summary of the method: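 Primary human bronchial epithelial cells were dosed with test chemicals, and MMP1 levels were measured by ELISA 24 h later. Data were fitted bidirectionally against DMSO as the negative control and activity baseline.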

[6] = BSK_3C_Vis: BioMAP Diversity Plus: 3C Assay for Morphology Visualization (AID 2283025); details: primary human endothelial cells (HUVEC);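 note: fitted both ways so gain or loss versus DMSO counts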
Summary of the method: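 Human umbilical vein endothelial cells in the 3C system were imaged by light microscopy 24 h after chemical dosing to record cell morphology. Activity was fitted bidirectionally against DMSO as negative control and baseline; the endpoint serves as a background control.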

[7] = read-out: Pselectin, SELP (gene 6403); experiment: BSK_4H_Pselectin: BioMAP Diversity Plus: 4H Assay for Pselectin Biomarker Activity (AID 2283026); details: primary human endothelial cells (HUVEC); actives raise or lower the signal
Summary of the method: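 Primary human umbilical vein endothelial cells were exposed to test chemical for 24 h, then cell-surface P-selectin was quantified by ELISA. Activity was fitted bidirectionally against DMSO as negative control and baseline.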

[8] = BSK_BE3C_SRB: Viability Assessment in the BioMAP Diversity Plus: BE3C Assay (AID 2283028); details: primary human bronchial epithelial cells;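 for AC50: fitted both ways so AC50 may mark signal gain or loss versus DMSO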
Summary of the method: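 Cells (human bronchial epithelial, primary) are treated with chemicals, and after 24 h the parallel cultures are fixed in 10% TCA. These are then stained with 0.1% SRB and read at 560 nm. Gain or loss of signal is fitted relative to DMSO.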

[9] = read-out: Thrombomodulin, THBD (gene 7056); experiment: BSK_3C_Thrombomodulin: BioMAP Diversity Plus: 3C Assay for Thrombomodulin Biomarker Activity (AID 2283029); details: primary human endothelial cells (HUVEC); actives raise or lower the signal
Summary of the method: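 Primary human umbilical vein endothelial cells (3C system) were exposed to chemical for 24 h, then thrombomodulin levels were measured by ELISA. Activity was fitted bidirectionally against the DMSO negative control as baseline.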

[10] = read-out: Urokinase-type plasminogen activator receptor (uPAR), PLAUR (gene 5329); experiment: BSK_4H_uPAR: BioMAP Diversity Plus: 4H Assay for Urokinase-type plasminogen activator receptor (uPAR) Biomarker Activity (AID 2283030); details: primary human endothelial cells (HUVEC); actives raise or lower the signal
Summary of the method: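 Cell-surface uPAR ELISA signal, measured 24 h after dosing human umbilical vein endothelial cells, was analyzed with bidirectional fitting relative to DMSO. Parallel SRB staining of total protein tracked overt cytotoxicity.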

[11] = read-out: Vascular endothelial growth factor receptor 2 (Homo sapiens) (UniProt P35968); experiment: BSK_4H_VEGFRII: BioMAP Diversity Plus: 4H Assay for Vascular endothelial growth factor receptor 2 (VEGFR2) Biomarker Activity (AID 2283031); details: primary human endothelial cells (HUVEC); actives raise or lower the signal;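 for AC50: cell-surface VEGFR2 protein level quantified by ELISA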
Summary of the method: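 ELISA read-out of VEGFRII in primary human umbilical vein endothelium, taken 24 h after chemical treatment. Responses are expressed relative to DMSO, with bidirectional fitting.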

[12] = read-out: Human Leukocyte Antigen - DR isotype (HLADR), HLA-DRA (gene 3122); experiment: BSK_BE3C_HLADR: BioMAP Diversity Plus: BE3C Assay for Human Leukocyte Antigen - DR isotype (HLADR) Biomarker Activity (AID 2283032); details: primary human bronchial epithelial cells; actives raise or lower the signal
Summary of the method: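 Human primary bronchial epithelial cells in the BE3C system were exposed to chemicals for 24 h, after which HLA-DR levels were quantified by ELISA. Activity was fitted bidirectionally, gain or loss of signal, against DMSO as negative control and baseline.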

[13] = read-out: Vascular cell adhesion molecule 1 (VCAM1), VCAM1 (gene 7412); experiment: BSK_4H_VCAM1: BioMAP Diversity Plus: 4H Assay for Vascular cell adhesion molecule 1 (VCAM1) Biomarker Activity (AID 2283033); details: primary human endothelial cells (HUVEC); actives raise or lower the signal
Summary of the method: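 Primary human umbilical vein endothelial cells were exposed to chemicals for 24 h, after which VCAM-1 was quantified by ELISA. Responses were fitted bidirectionally against DMSO as negative control and activity baseline.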

[14] = read-out: Interferon-gamma inducible Protein 10 (IP10), CXCL10 (gene 3627); experiment: BSK_BE3C_IP10: BioMAP Diversity Plus: BE3C Assay for Interferon-gamma inducible Protein 10 (IP10) Biomarker Activity (AID 2283034); details: primary human bronchial epithelial cells; actives raise or lower the signal
Summary of the method: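 Human primary bronchial epithelial cells were exposed to chemicals for 24 hours, after which IP-10 levels were measured by ELISA. Data were fitted bidirectionally against DMSO, which served as the negative control and activity baseline.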

[15] = read-out: Monokine induced gamma interferon (MIG), CXCL9 (gene 4283); experiment: BSK_BE3C_MIG: BioMAP Diversity Plus: BE3C Assay for Monokine induced gamma interferon (MIG) Biomarker Activity (AID 2283035); details: primary human bronchial epithelial cells; actives raise or lower the signal
Summary of the method: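 Primary human bronchial epithelial cells treated for 24 h; MIG levels measured by ELISA, fitted bidirectionally versus DMSO. Parallel SRB total-protein staining assessed cytotoxicity.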

[16] = read-out: Transforming growth factor beta 1 (TGFb1), TGFB1 (gene 7040); experiment: BSK_BE3C_TGFb1: BioMAP Diversity Plus: BE3C Assay for Transforming growth factor beta 1 (TGFb1) Biomarker Activity (AID 2283036); details: primary human bronchial epithelial cells; actives raise or lower the signal
Summary of the method: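 Human primary bronchial epithelial cells (BE3C system) were dosed with chemical and TGF-b1 levels measured by ELISA at 24 h. Activity was fitted bidirectionally relative to DMSO negative control as baseline.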

[17] = read-out: Plasminogen activator inhibitor-1 (PAI1), SERPINE1 (gene 5054); experiment: BSK_BE3C_PAI1: BioMAP Diversity Plus: BE3C Assay for Plasminogen activator inhibitor-1 (PAI1) Biomarker Activity (AID 2283037); details: primary human bronchial epithelial cells; actives raise or lower the signal
Summary of the method: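 Human primary bronchial epithelial cells were exposed to chemical for 24 h, then PAI-1 was quantified by ELISA. Activity was fitted bidirectionally relative to the DMSO negative control baseline.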

[18] = read-out: urokinase plasminogen activator (uPA), PLAU (gene 5328); experiment: BSK_BE3C_uPA: BioMAP Diversity Plus: BE3C Assay for urokinase plasminogen activator (uPA) Biomarker Activity (AID 2283038); details: primary human bronchial epithelial cells; actives raise or lower the signal
Summary of the method: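 Bronchial epithelial cells (human, primary); chemical 24 h; uPA by ELISA; bidirectional fit vs DMSO. SRB (0.1%, after 10% TCA fixation, 560 nm) in parallel cultures for cytotoxicity.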

[19] = BSK_4H_SRB: Viability Assessment in the BioMAP Diversity Plus: 4H Assay (AID 2283027); details: primary human endothelial cells (HUVEC);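 note: cells exposed to compound for 24 h before staining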;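 for AC50: curves fitted both ways versus DMSO so AC50 may be loss or gain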
Summary of the method: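 Human umbilical vein endothelial cells, 24 h after chemical dosing; total protein measured by 0.1% sulforhodamine B staining after 10% TCA fixation, read at 560 nm. Bidirectional fitting against DMSO.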

Measured: AC50

COCCOCCO
not listed: [19]
inactive: all other assays above

O=S(=O)(F)C(F)(F)C(F)(F)C(F)(F)C(F)(F)C(F)(F)C(F)(F)C(F)(F)C(F)(F)F
not listed: [6] | [16] | [19]
inactive: all other assays above

O=C(O)C(Cl)Cl
not listed: [19]
inactive: all other assays above

COP(=O)(CCC(=O)NCO)OC
not listed: [6] | [16]
inactive: all other assays above

O=C(O)C(F)(F)C(F)(F)C(=O)O
not listed: [6] | [16]
inactive: all other assays above

CCCCC(CC)COP(=O)(Oc1ccccc1)Oc1ccccc1 (stereo not given)
inactive: [3] | [8] | [15] | [16] | [17] | [18]
active: [1] 9.37 µM | [2] 6.65 µM | [4] 9.7 µM | [5] 1.91 µM | [6] 10.1 µM | [7] 12.3 µM | [9] 3.97 µM | [10] 20 µM | [11] 10.4 µM | [12] 20 µM | [13] 20 µM | [14] 20 µM

CCN(CC)c1ccccc1
not listed: [19]
inactive: all other assays above

O=[N+]([O-])c1ccc(Cl)c(Cl)c1
not listed: [19]
inactive: all other assays above

c1ccc2c(c1)Nc1ccccc1S2
inactive: all assays above

C=CC(=O)OCC(CC)(COC(=O)C=C)COC(=O)C=C
inactive: [9]
active: [1] 1.38 µM | [2] 3.18 µM | [3] 3.68 µM | [5] 11.4 µM | [6] 2.98 µM | [7] 2.25 µM | [19] 4.07 µM | [8] 20 µM | [10] 4.07 µM | [11] 5.14 µM | [12] 3.18 µM | [13] 2.45 µM | [14] 4.45 µM | [15] 9.44 µM | [16] 6.86 µM | [17] 10.5 µM | [18] 4.96 µM

O=[N+]([O-])c1ccccc1
not listed: [11] | [19]
inactive: all other assays above

OCC(F)(F)OC(F)(F)C(F)(F)OC(F)(F)CO
not listed: [6] | [16] | [19]
inactive: all other assays above

CCOP(=S)(S)OCC
not listed: [4]
inactive: all other assays above

c1cc2c3c(cccc3c1)CC2
not listed: [4]
inactive: all other assays above

CCOP(=S)(OCC)SCSc1ccc(Cl)cc1
active: [1] 27.5 µM | [7] 12.6 µM | [13] 6.58 µM
inactive: all other assays above
